In the supplement of paper PMC10681739:

How the values were obtained:
ETS1 [1] = molecular target: T1, ETS1 (UniProt P14921); experiment: ETS1 binding intensity (PBM fluorescence), ETS1 alone (arbitrary fluorescence units); higher = stronger binding; conditions: ETS1 concentration 1 nM; RUNX1 concentration 0 nM
T1 sequence: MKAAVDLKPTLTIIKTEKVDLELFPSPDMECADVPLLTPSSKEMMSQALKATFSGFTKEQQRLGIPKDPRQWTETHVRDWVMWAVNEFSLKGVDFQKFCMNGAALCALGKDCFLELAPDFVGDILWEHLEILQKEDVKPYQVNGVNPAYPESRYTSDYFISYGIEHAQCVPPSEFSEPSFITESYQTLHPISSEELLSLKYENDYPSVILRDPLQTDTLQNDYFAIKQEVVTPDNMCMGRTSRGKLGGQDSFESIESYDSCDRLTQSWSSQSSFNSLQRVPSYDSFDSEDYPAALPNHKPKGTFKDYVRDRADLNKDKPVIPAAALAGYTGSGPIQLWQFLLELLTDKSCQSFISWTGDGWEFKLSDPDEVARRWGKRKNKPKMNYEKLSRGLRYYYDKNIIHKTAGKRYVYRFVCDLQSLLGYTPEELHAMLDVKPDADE

RUNX1 [2] = molecular target: RUNX1 (UniProt Q01196); experiment: RUNX1 binding intensity (PBM fluorescence), RUNX1 alone (arbitrary fluorescence units); higher = stronger binding; conditions: RUNX1 concentration 2 nM; ETS1 concentration 0 nM
Chain of RUNX1 (Q01196 whole entry): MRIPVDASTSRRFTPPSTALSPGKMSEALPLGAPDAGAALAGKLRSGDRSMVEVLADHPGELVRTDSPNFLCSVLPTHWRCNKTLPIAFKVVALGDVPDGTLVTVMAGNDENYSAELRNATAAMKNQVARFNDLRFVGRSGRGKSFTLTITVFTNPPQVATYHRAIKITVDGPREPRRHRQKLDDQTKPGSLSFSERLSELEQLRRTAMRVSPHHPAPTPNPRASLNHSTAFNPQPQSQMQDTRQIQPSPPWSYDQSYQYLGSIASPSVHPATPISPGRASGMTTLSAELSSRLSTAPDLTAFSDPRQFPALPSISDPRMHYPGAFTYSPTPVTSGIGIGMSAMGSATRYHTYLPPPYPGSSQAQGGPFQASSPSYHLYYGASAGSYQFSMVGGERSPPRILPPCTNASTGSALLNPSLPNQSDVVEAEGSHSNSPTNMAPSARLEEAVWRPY
Protocol: (§1)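 Cooperative gcPBM on 36-bp genomic probes with neighbouring ETS1 and RUNX1 sites. Recombinant human RUNX1 (2 nM) was incubated alone or with ETS1 (25 nM) and detected with anti-RUNX1 antibody plus Alexa488 secondary. Values are medians over 4 replicate spots; the RUNX1+ETS1 data were normalised to the RUNX1-only data. The probes sit in constant array flanks that are not printed.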

RUNX1 [3] = molecular target: RUNX1 (UniProt Q01196); experiment: RUNX1 binding intensity (PBM fluorescence) in presence of ETS1, normalised to RUNX1-only experiment (arbitrary fluorescence units); higher = stronger binding; conditions: RUNX1 concentration 2 nM; ETS1 concentration 25 nM
Protocol: as §1

ETS1 [4] = molecular target: T1, ETS1; experiment: ETS1 binding intensity (PBM fluorescence) in presence of RUNX1, normalised to ETS1-only experiment (arbitrary fluorescence units); higher = stronger binding; conditions: ETS1 concentration 1 nM; RUNX1 concentration 25 nM
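Wherever RUNX1 binding intensity (PBM fluorescence) in presence of ETS1, normalised to RUNX1-only experiment is given: Full-length recombinant human ETS1 or RUNX1 bound to double-stranded 36-bp genomic probes on microarrays, detected by protein-specific primary antibody and Alexa488 secondary, spot fluorescence as median of four replicate spots.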
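Wherever RUNX1 binding intensity (PBM fluorescence), RUNX1 alone is given: Full-length recombinant human RUNX1 bound to double-stranded 36-bp genomic probes on a high-density microarray, scored as Alexa488 fluorescence per spot via anti-RUNX1 antibody, median of four replicate spots.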

Sequence	ETS1 binding intensity (ETS1 [1])	RUNX1 binding intensity (RUNX1 [2])	RUNX1 binding intensity (RUNX1 [3])	ETS1 binding intensity (ETS1 [4])
AGCTCCCCTCCCCGGAAACTTGACCACCTAGCCCAG	1510	875	813	–
GTCCCCGTAACAGGATGTGGTGAGCTGTTATACCAC	6710	802	4520	–
CACCTGCAGTGAAGAGGATGTGGGCAAAGATTATGC	1350	746	1100	–
AGCCGTCATTCAGGATGTGGTGACAGACATGGAGAC	1200	769	1320	–
CAGCGGCCGTCGCGGGAAGTGCGGTCGCCGCGGCCA	500	871	966	–
TGGCAGAGCACATCCTGTGCGGTTTTCAGTTTTGCT	1120	2600	5430	–
GTTGAAATTGAGCTTCCGTTGGTGGTTAACCCTCTG	648	894	1310	–
TACTAGTTTGGGGCATCCTGTGGTATAGGGGAAGCA	4100	797	1080	–
CACTTCCTCCTCGGGGGCCTCAGAAAACCACAGGGC	413	1110	2790	–
AAATCCACTCAGAGGAAACCACAGGCCTGGCCCAGC	365	1300	1690	–
TGCGCCGGGAGGAAGGGCTCCAAAACCACAGGGCGG	411	900	927	–
ATCATCTAGGAGACAGGATGTGGTTAGGGTGTTAAA	6360	1070	7840	–
AGAATCGCATCAGGATGTGGTGAGGGAGCACATTTG	948	713	969	–
TCCTGGCAGAGACCGGAAGTGCGGTCCGCGGAGCGT	28200	739	1800	–
GTAAATAAAGAGGAAGTCCCTATGCGGGGGATGGGG	1910	850	884	–
AACCATTACAGGATGTGAGATTCAAACCACTAACAG	2270	849	1180	–
GAAAAAAATGAGCTTCCTTTAACCACAACTGTATTA	508	1350	2340	–
TGCGAGGTTGCCAGGAAACCGCGAAGCCGAGGTCCC	808	1120	1530	–
TCGCACCGGAACCCCTTGGCGGATTATGTGGGTTCC	659	782	862	–
TGCTTAGCGGGAAGTGCTTACACCACAAAACAAGAC	678	726	1750	–
GTAGGGAAGACGGGATGTGGGTTTTCAGCCGTGGCC	1220	730	2520	–
GAGATACACAGCGACATCCGCCCGCAAGAGCATGGT	823	733	1280	–
CGGCAGGCAAGCAGGAAACCGCGAGTGGAGAAAGGG	1960	1010	1860	–

Sequence	ETS1 binding intensity (ETS1 [1])	RUNX1 binding intensity (RUNX1 [2])	RUNX1 binding intensity (RUNX1 [3])	ETS1 binding intensity (ETS1 [4])
GCGCGGCCCGGAAGGGGGTAACCGCTGAGTCTTTGA	794	784	1010	–
TGCTTCCCTTCCGTTCCGACAGCGAAAACCGCTGCC	532	998	2030	–
GCTCATTTCCTGGCCGCTCCTGGGCTTCGCGGTGAG	498	834	1730	–
GCAGGACTTCCTGTGTTGTGCTAACCTCAAATTACA	975	859	2030	–
CTTAGAGTACCAGGATGTGGTTTGGCCTGGGGGTGG	1790	1000	1800	–
GTGGGAGCGGAAGCCTGAGCGGCCTGCGGCCTCCGG	863	692	1040	–
CTCTTCCTGCCTGTCCGTGGCTGGTGTGGTTTGCGT	457	958	2670	–
TAGCCACGAACCGGAAACGTTAAACCACAGCTCCGT	9650	994	5730	–
GGTTCTCTAGGGAGAGGATGTGGGTTTGTCTCTGGG	1820	791	1570	–
CACCTCCTCTCCGGATGCGGTTTGTTCTGCTTGTAG	2580	2210	6810	–
CTGACGCATTTCCGGCCTTTGCGGTTGATCGGTCAT	5220	4410	18100	–
CCCGTTCTCCGGAAGTGCGCGGGTTGGAGCTGAAGC	4390	760	1600	–
CTCACTTCCCCGGCAGCTCCCTCGCCCCGACCGCAG	406	1910	2740	–
AGGGAACAGGAAATGCAAAAAACCACAAGGGACAAG	2100	2050	15800	–
GGCCTGTCACACACAGGAAGCGGTCACAGAAAAGCT	4530	795	2140	–
GAGTGGGCGGAAATCCGTGCCTGGCAGACCACAAAG	1320	765	1500	–
GGCAACCCAAGGAAGTATCTCTGAAACCACACAACA	540	1040	1110	1190
CATAGACCGGATGCCTCGTCAACCACAGAAACCAAT	2620	1000	2940	–
CCAATGGGCAGGCGGAAACCGCGGGCTCGTGCTCCC	1580	956	1350	–
GGCTTCCTGCCCAACTACCAAGAAAAAGCCACAAAG	453	1100	2040	–
CAAGCCAGGAAGAGGGCCCTCACCAGAAACCGCACT	407	907	1150	–
CGGCAGGGAAGCAGGAAACCGCGAGTGGAGAAAGGG	1790	1160	2170	–
CAGAGCAGAGAGGAAGTGGTGGTGGCCACAGTCCCA	1760	686	1220	–
